# Assay results from PubChem BioAssay AID1454 (National Center for Advancing Translational Sciences (NCATS), 2008).
# Out of some 130,000 compounds screened, about 550 (0.42%) were called active. Roughly 4% stayed inconclusive and do not appear here. The full list was thinned out, with actives kept by preference. Values without a mark were called inactive. Calls follow the shape of the dose curve; as a rule, active = well fitted inhibition curve with a large enough effect; inconclusive = small, poorly fitted or top-dose-only effect, or effect the other way; inactive = flat fitted curve, though single readings scatter.
# Test: qHTS Assay for Inhibitors of the ERK Signaling Pathway using a Homogeneous Screening Assay; Stimulation with EGF; also: nearly all actives have a fitted effect of over 55% in size;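 as to activity change, negative = inhibition: plate controls were stimulated vehicle wells for no effect and unstimulated vehicle basal for full effect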
# Details: HEK293-V1b, EGF-stimulated phospho-ERK AlphaScreen; series mostly up to 11.5 µM; activity change, negative = inhibition: at the top concentration
# How it was run: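 Stably V1b-transfected HEK293 cells; 30 min compound, then EGF 25 nM final for 5 min at 37C; 10 min lysis; phospho-ERK by AlphaScreen after 5 hr beads at room temperature.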
# Potency is read from the fitted curve at half-maximal effect.
Compound,"activity change, negative = inhibition",Potency
CCC(C)N1C(=S)SC(C)(C)C1N(O)C(=O)NC1CCCCC1 (centres undefined),-10.1% [at 57.5 µM],
COC(=O)Cc1ccc(Oc2ncc(C(F)(F)F)cc2Cl)cc1,1.69%,
COC(=O)/C=C(\Oc1ccccc1)C1(O)CCCCC1,9.88% [at 57.5 µM],
O=C(CSc1nnnn1-c1ccc(O)cc1)c1ccc(F)cc1,-7.72% [at 57.5 µM],
Cc1cccc(N2CCN(Cc3nc(C4CC4)no3)CC2)n1,2.16% [at 57.5 µM],
O=C(NCCc1csc(-c2ccccc2)n1)c1ccccc1F,5.73% [at 57.5 µM],
COc1ccc(N2CCN(C(=O)/C(C#N)=C/c3ccccc3)CC2)cc1,8.33%,
O=C(NCc1ccccc1Cl)C1CCN(S(=O)(=O)N2CCOCC2)CC1,-3.09%,
Oc1ccc2ccccc2c1C=Nc1ccccc1,10.2% [at 57.5 µM],
Brc1ccc(Nc2c3c(nc4ncnn24)CCC3)cc1,,25.1 µM (active)
CC(C)(C)NC(=O)NCc1ccco1,4.86% [at 57.5 µM],
Cc1c(Cc2ccccc2)c(=O)oc2cc(OCC(N)=O)ccc12,-6.39%,
CC(=O)Nc1ccc(-c2csc(NC=C3C(=O)OC(C)(C)OC3=O)n2)cc1,-2.25%,
CC(C)C1Nc2c(C(=O)O)cccc2C(Nc2ccccc2C(=O)O)C1(C)C (centres undefined),1.59%,
Nc1nnc(SCn2nnc3ccccc3c2=O)s1,-7.57%,
O=C(NN1C(=O)C2C(C1=O)C1C=CC2C12CC2)c1ccccc1Cl (centres undefined),9.91% [at 57.5 µM],
Oc1ccc2ccccc2c1N=Nc1nccs1,,12.6 µM (active)

Compound,"activity change, negative = inhibition",Potency
Cc1c(C(=O)O)nnn1-c1nonc1N,-6.38%,
CC(=O)Oc1c2c(c3c(c1CC=C(C)C)O[C@@]14C(=CC5CC1C(C)(C)OC4(C/C=C(\C)C(=O)O)C5=O)C3=O)OC(C)(CCC=C(C)C)C=C2 (some centres undefined),,25.1 µM (active)
CCN(CC)CCCNC(=O)Cn1cnc2sc(C)c(S(=O)(=O)N3CCN(c4ncccn4)CC3)c2c1=O,-2.86%,
Cc1cc(OCCCC(=O)NCCN2C(=O)S/C(=C\c3cccnc3)C2=O)ccc1Cl,5.87%,
Cc1noc(C)c1COC(=O)COc1ccc(-c2ccccc2)cc1,3.01% [at 57.5 µM],
COc1ccc(C/C(N)=N/OC(=O)c2ccco2)cc1OC,-1.35%,
C/C(=N/NC(=O)CC(=O)N/N=C(\C)c1ccc([N+](=O)[O-])cc1)c1ccc([N+](=O)[O-])cc1,10.6% [at 57.5 µM],
CCN(CC)CCCN=Cc1c(O)n(-c2ccc(C)cc2)c(=O)c2ccccc12,-15.5% [at 57.5 µM],
COc1cc(OC)cc(-c2nnc(SCC(=O)Nc3ccc(C(=O)O)cc3)s2)c1,-1.87%,
Cc1nn(-c2ccccc2)c(C)c1/C=C/C(=O)OC(C)C(N)=O (centres undefined),-1.64%,
Cc1cc(Oc2ccc(Cl)cc2)nc(SCC(=O)c2ccccc2)n1,5.47%,
COc1ccc(Cc2nnc(NC(=O)c3cc(OC)c(OC)c(OC)c3)s2)cc1OC,1.01%,
CC(C)n1cnc2c(Nc3cccc(Cl)c3)nc(N(CCO)CCCO)nc21,-9.71% [at 57.5 µM],
Cc1nc2cc(NC(=O)Nc3cccc(F)c3)ccc2n1C,-11.2% [at 57.5 µM],
COC(=O)c1ccc(NC(=S)NN2CCOCC2)cc1,-0.482%,
Cc1nc(S(=O)(=O)c2ccc(Br)cc2)nc2c1CCC2,4.23%,
Cc1ccc(OCC(=O)Nc2nnc(-c3ccco3)s2)cc1,3.26% [at 57.5 µM],
